Measurements from PubChem BioAssay (NCI).
Compounds without any hit were thinned out: in the full panel of roughly 83,000, 20% have a hit.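 Growth was measured after 48 h exposure to one concentration of compound in 96-well plates. Values under 10 count as active.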 Active and inactive are the calls of the source.

Columns and labels:
Assay in all cases: NCI-60 one-dose screen, 48 h (100 = growth as untreated, 0 = no growth, -100 = all killed)
SK-MEL-2 melanoma = details: 10 µM unless noted
EKVX NSCLC = details: 10 µM unless noted
SN12C renal = details: 10 µM unless noted
UO-31 renal = details: 10 µM unless noted
TK-10 renal = details: 10 µM unless noted
ACHN renal = details: 10 µM unless noted
CAKI-1 renal = details: 10 µM unless noted
A498 renal = details: 10 µM unless noted
CCRF-CEM leukemia = details: 10 µM unless noted
MOLT-4 leukemia = details: 10 µM unless noted
SR leukemia = details: 10 µM unless noted
RPMI-8226 leukemia = details: 10 µM unless noted
OVCAR-8 ovarian = details: 10 µM unless noted
OVCAR-5 ovarian = details: 10 µM unless noted
OVCAR-4 ovarian = details: 10 µM
SK-OV-3 ovarian = details: 10 µM unless noted
IGROV1 ovarian = details: 10 µM unless noted
OVCAR-3 ovarian = details: 10 µM unless noted
HS 578T breast = details: 10 µM unless noted
NCI/ADR-RES ovarian = details: 10 µM unless noted

Measured: growth

CC1Cc2c(Cl)ncnc2N(C)c2ccc(Cl)cc21 (stereo not given)
active: SK-MEL-2 melanoma -27.7% | SN12C renal 2.41% | CAKI-1 renal 8.59% | A498 renal -34.9% | MOLT-4 leukemia 8.07% | SR leukemia 6.35% | RPMI-8226 leukemia -3.81% | OVCAR-8 ovarian 8.59% | OVCAR-4 ovarian 7.91% | OVCAR-3 ovarian 9.74%
inactive: EKVX NSCLC 14.2% | UO-31 renal 19.6% | TK-10 renal 11.2% | ACHN renal 11.8% | CCRF-CEM leukemia 19.4% | OVCAR-5 ovarian 39.8% | SK-OV-3 ovarian 12% | IGROV1 ovarian 30.5% | HS 578T breast 23.4% | NCI/ADR-RES ovarian 13.1%

Oc1cc(Nc2ccnc3cc(Cl)ccc23)c2ncccc2c1
inactive: SK-MEL-2 melanoma 94.4% | EKVX NSCLC 98.5% | SN12C renal 79.3% | UO-31 renal 44.4% | TK-10 renal 109% | ACHN renal 71.1% | CAKI-1 renal 86.2% | A498 renal 100% | CCRF-CEM leukemia 67.9% | MOLT-4 leukemia 68.9% | SR leukemia 37% | RPMI-8226 leukemia 53.5% | OVCAR-8 ovarian 70.3% | OVCAR-5 ovarian 104% | OVCAR-4 ovarian 44.4% | SK-OV-3 ovarian 85.4% | IGROV1 ovarian 94.3% | OVCAR-3 ovarian 81% | HS 578T breast 62.1% | NCI/ADR-RES ovarian 51.8%

CCN(CC)c1cc(N)c(Cc2c(N)cc(N(CC)CC)cc2Cl)c(Cl)c1
active: RPMI-8226 leukemia 3.27%
inactive: SK-MEL-2 melanoma 41.6% | EKVX NSCLC 31.9% | SN12C renal 21.8% | UO-31 renal 68.5% | TK-10 renal 82.1% | ACHN renal 80.2% | CAKI-1 renal 65.7% | A498 renal 76.7% | CCRF-CEM leukemia 51.5% | MOLT-4 leukemia 40.8% | SR leukemia 34.8% | OVCAR-8 ovarian 37.3% | OVCAR-5 ovarian 92.3% | OVCAR-4 ovarian 23.8% | SK-OV-3 ovarian 49.8% | IGROV1 ovarian 54.7% | OVCAR-3 ovarian 47.2% | HS 578T breast 56% | NCI/ADR-RES ovarian 81.5%

Cn1cc(-c2noc(-c3cn(C)c4ncc(Br)cc34)n2)c2cc(Cl)ccc21
inactive: SK-MEL-2 melanoma 82.4% | EKVX NSCLC 62.7% | SN12C renal 50.5% | UO-31 renal 71.8% | TK-10 renal 64.7% | ACHN renal 31.8% | CAKI-1 renal 50.8% | A498 renal 84.8% | CCRF-CEM leukemia 68.6% | MOLT-4 leukemia 67.7% | SR leukemia 44.3% | RPMI-8226 leukemia 87.6% | OVCAR-8 ovarian 99.7% | OVCAR-5 ovarian 70.5% | SK-OV-3 ovarian 62.8% | IGROV1 ovarian 54.2% | OVCAR-3 ovarian 44.2% | HS 578T breast 65.8% | NCI/ADR-RES ovarian 58.5%
active: OVCAR-4 ovarian -25.7%

CSc1nc(=S)c2nc(SC)n(-c3ccccc3)c2[nH]1
inactive: SK-MEL-2 melanoma 83.1% | EKVX NSCLC 105% | SN12C renal 96.7% | UO-31 renal 83.9% | TK-10 renal 96.9% | ACHN renal 102% | CAKI-1 renal 90.9% | A498 renal 86.6% | CCRF-CEM leukemia 82.5% | MOLT-4 leukemia 107% | SR leukemia 104% | RPMI-8226 leukemia 90.7% | OVCAR-8 ovarian 100% | OVCAR-5 ovarian 104% | OVCAR-4 ovarian 104% | SK-OV-3 ovarian 96.4% | IGROV1 ovarian 101% | OVCAR-3 ovarian 105% | HS 578T breast 92.3% | NCI/ADR-RES ovarian 101%

C=CCCCCOc1ccccc1-c1cnc(OCCCCC=C)n1C
inactive: SK-MEL-2 melanoma 46.1% | EKVX NSCLC 85.2% | SN12C renal 91.1% | UO-31 renal 69.3% | TK-10 renal 75% | ACHN renal 84.5% | CAKI-1 renal 54.9% | A498 renal 51.1% | CCRF-CEM leukemia 80.9% | MOLT-4 leukemia 91.4% | SR leukemia 30.7% | RPMI-8226 leukemia 80.8% | OVCAR-8 ovarian 83.9% | OVCAR-5 ovarian 95.2% | OVCAR-4 ovarian 97.9% | SK-OV-3 ovarian 75% | IGROV1 ovarian 62.9% | OVCAR-3 ovarian 51.3% | HS 578T breast 66.4% | NCI/ADR-RES ovarian 30.4%

Cc1nc(Cl)c2c(n1)N(C)c1ccc(Cl)cc1C(C)C2 (stereo not given)
inactive: SK-MEL-2 melanoma 96.1% | EKVX NSCLC 75% | SN12C renal 86.6% | UO-31 renal 70.9% | TK-10 renal 92.9% | ACHN renal 91.7% | CAKI-1 renal 78.8% | A498 renal 81.5% | CCRF-CEM leukemia 90.3% | MOLT-4 leukemia 80.6% | SR leukemia 83.2% | RPMI-8226 leukemia 66.8% | OVCAR-8 ovarian 95.9% | OVCAR-5 ovarian 101% | OVCAR-4 ovarian 83% | SK-OV-3 ovarian 86.3% | IGROV1 ovarian 92.7% | OVCAR-3 ovarian 98.7% | HS 578T breast 42.5% | NCI/ADR-RES ovarian 95.8%

O=C(CSc1nc2ccc([N+](=O)[O-])cc2[nH]1)Nc1cccc(Cl)c1
inactive: EKVX NSCLC 16.7% | TK-10 renal 37.8% | ACHN renal 22.5% | CAKI-1 renal 17.6% | CCRF-CEM leukemia 16.4% | SR leukemia 12.7% | OVCAR-8 ovarian 18.7% | OVCAR-5 ovarian 61.4% | SK-OV-3 ovarian 29.4% | IGROV1 ovarian 37.9% | OVCAR-3 ovarian 19% | HS 578T breast 38.3% | NCI/ADR-RES ovarian 25.4%
active: SK-MEL-2 melanoma 7.44% | SN12C renal 6.25% | UO-31 renal 9.96% | A498 renal 5.48% | MOLT-4 leukemia 7.99% | RPMI-8226 leukemia -19.6% | OVCAR-4 ovarian 2.46%

C#CCOc1ccc(C2=NN(CC3CC3)C3N=C(Cl)c4ncn(CC5CC5)c4N23)cc1OCC#C (stereo not given)
inactive: SK-MEL-2 melanoma 82.7% | EKVX NSCLC 80.1% | SN12C renal 82.2% | UO-31 renal 46.9% | TK-10 renal 76% | ACHN renal 62% | CAKI-1 renal 43.7% | A498 renal 50.9% | CCRF-CEM leukemia 64.3% | MOLT-4 leukemia 61% | SR leukemia 65.7% | RPMI-8226 leukemia 73.7% | OVCAR-8 ovarian 71.6% | OVCAR-5 ovarian 96.6% | OVCAR-4 ovarian 71.3% | SK-OV-3 ovarian 73.8% | IGROV1 ovarian 67.8% | OVCAR-3 ovarian 90.4% | HS 578T breast 79.4% | NCI/ADR-RES ovarian 85.3%

CC1Cc2c(Cl)ncnc2N(C)c2ccccc21 (stereo not given)
inactive: EKVX NSCLC 21.7% | SN12C renal 15.8% | UO-31 renal 10.4% | TK-10 renal 15.1% | ACHN renal 26% | CAKI-1 renal 19.3% | CCRF-CEM leukemia 34.2% | RPMI-8226 leukemia 12.2% | OVCAR-8 ovarian 10.7% | OVCAR-5 ovarian 41.8% | OVCAR-4 ovarian 21.5% | SK-OV-3 ovarian 15.8% | IGROV1 ovarian 50.5% | OVCAR-3 ovarian 10.6% | HS 578T breast 24.6% | NCI/ADR-RES ovarian 16.6%
active: SK-MEL-2 melanoma -28.2% | A498 renal -18.4% | MOLT-4 leukemia 8.61% | SR leukemia 6.5%

C/C=C/C1OC23CCCCC2C(C#N)(C(=N)O3)C1(C#N)C#N (stereo not given)
inactive: SK-MEL-2 melanoma 107% | EKVX NSCLC 106% | SN12C renal 93.7% | UO-31 renal 76.2% | TK-10 renal 103% | ACHN renal 94.1% | CAKI-1 renal 81.2% | A498 renal 118% | CCRF-CEM leukemia 81.2% | MOLT-4 leukemia 95% | SR leukemia 49.1% | RPMI-8226 leukemia 98.8% | OVCAR-8 ovarian 93.9% | OVCAR-5 ovarian 103% | OVCAR-4 ovarian 95% | SK-OV-3 ovarian 103% | IGROV1 ovarian 96.2% | OVCAR-3 ovarian 90.2% | HS 578T breast 96.9% | NCI/ADR-RES ovarian 104%

CCOc1ccc(/C=C(\C#N)c2cc3ccccc3[nH]2)cc1
inactive: SK-MEL-2 melanoma 36.1% | EKVX NSCLC 72.5% | SN12C renal 62.7% | UO-31 renal 69.5% | TK-10 renal 79.3% | ACHN renal 81.8% | CAKI-1 renal 40.3% | A498 renal 56.9% | CCRF-CEM leukemia 63.4% | MOLT-4 leukemia 31.2% | SR leukemia 18.2% | RPMI-8226 leukemia 79.7% | OVCAR-8 ovarian 65.4% | OVCAR-5 ovarian 76.5% | OVCAR-4 ovarian 82.5% | SK-OV-3 ovarian 67.8% | IGROV1 ovarian 56% | OVCAR-3 ovarian 41.9% | HS 578T breast 66.4% | NCI/ADR-RES ovarian 26.1%

COC(=O)[C@H](CC(C)C)NC(=O)NC(=O)NC(=O)CI
active: UO-31 renal -76.3% | CAKI-1 renal -69.2% | CCRF-CEM leukemia -46.3% | MOLT-4 leukemia 4.18% | SR leukemia -51% | OVCAR-3 ovarian -74.1%
inactive: SK-MEL-2 melanoma 78.8% | EKVX NSCLC 94.8% | SN12C renal 76.5% | TK-10 renal 72.3% | ACHN renal 37% | A498 renal 82.8% | RPMI-8226 leukemia 61.6% | OVCAR-8 ovarian 73.3% | OVCAR-5 ovarian 86.9% | OVCAR-4 ovarian 59% | SK-OV-3 ovarian 92.4% | IGROV1 ovarian 62% | HS 578T breast 106% | NCI/ADR-RES ovarian 92.2%

O=C(CCCCCCSc1nc(-c2ccc(Cl)cc2)cc(-c2ccc(Cl)cc2)n1)NO
active: UO-31 renal 8.29% | CCRF-CEM leukemia 5.2% | SR leukemia 5.47% | NCI/ADR-RES ovarian 3.91%
inactive: SK-MEL-2 melanoma 92.7% | EKVX NSCLC 50.9% | SN12C renal 26.1% | TK-10 renal 30.7% | ACHN renal 15.5% | CAKI-1 renal 13.4% | A498 renal 81.8% | MOLT-4 leukemia 11.4% | RPMI-8226 leukemia 34.9% | OVCAR-8 ovarian 20.5% | OVCAR-5 ovarian 39.4% | OVCAR-4 ovarian 35.9% | SK-OV-3 ovarian 17.4% | IGROV1 ovarian 27.6% | OVCAR-3 ovarian 22.9% | HS 578T breast 69.5%

CCCCCn1sc(=O)n(Cc2ccc(CNC(=O)OCc3ccc4cccc(O)c4n3)cc2)c1=O
inactive: SK-MEL-2 melanoma 39.3% | EKVX NSCLC 28.7% | SK-OV-3 ovarian 41.7% | HS 578T breast 10.8%
active: SN12C renal -79.7% | UO-31 renal -100% | TK-10 renal -54% | ACHN renal -100% | CAKI-1 renal -74.9% | A498 renal 4.89% | CCRF-CEM leukemia 7.05% | MOLT-4 leukemia 1.87% | SR leukemia 4.06% | RPMI-8226 leukemia -14.6% | OVCAR-8 ovarian 8.91% | OVCAR-5 ovarian -42.3% | OVCAR-4 ovarian -50.6% | IGROV1 ovarian -85.9% | OVCAR-3 ovarian -84.5% | NCI/ADR-RES ovarian -11.6%
